Bim-Bcl-B – human Bim-Bcl-B interaction inhibition; Q9HD36; bead-based flow cytometry, Bim peptide-Bcl-B binding; inhibition, % at 10 µM; hit rate 0.073% among 190,000; AID 951;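 also: 0% = tracer peptide without compound and 100% = reference inhibitor peptide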
Bcl-W Bim block – disrupts Bim peptide binding to human Bcl-W | Q92843 | bead-based flow cytometry | hit rate 0.02% among 190,000 | inhibition, % at 10 µM;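 also: 0% = bound tracer without compound and 100% = peptide blocker; higher means less fluorescent Bim peptide bound to Bcl-W beads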
Bcl-2 Bim block – inhibitors of Bim-Bcl-2 interaction, human | P10415 | Bead-based flow cytometry, Bim peptide-Bcl-2 binding | inhibition, % at 10 µM | hit rate 0.06% among 190,000; in the data active = inhibition above about 40%;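 also: 0% = no compound wells with probe peptide and 100% = reference peptide inhibitor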
Bim-Bfl-1 – disrupts Bim binding to human Bfl-1; Q16548; Bead-based flow cytometry, Bim-Bfl-1 binding inhibition; inhibition, % at 10 µM; hit rate 0.12% among 190,000; AID 1008;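 also: 0% = wells without compound plus tracer and 100% = blocker peptide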
Bcl-XL Bim block – inhibitors of Bim-Bcl-XL interaction, human | Q07817 | Bim peptide-Bcl-XL binding, bead flow cytometry, fluorescence | inhibition, % at 10 µM | hit rate 0.04% among 190,000 | AID 1007
Starred values were filed as active, the others as inactive. Most compounds without a hit are left out; they make up all but 0.18% or so of the library. Rule as the data show it, unless noted: active = inhibition above about 40%.

SMILES	Bim-Bcl-B	Bcl-W Bim block	Bcl-2 Bim block	Bim-Bfl-1	Bcl-XL Bim block
c1ccc(-c2nc(N3CCOCC3)s[n+]2-c2ccccc2)cc1	-44.0	7.0	14.0	52.0*	9.0
C=CCN(CC#CCOc1ccccc1OC)CC=C	-2.0	0.0	-2.0	-6.0	0.0
CC(C)C[C@H](NC(=O)[C@@H]1CCCN1C(=O)[C@@H](N)Cc1ccc(O)cc1)C(=O)NCC(N)=O	-7.0	-4.0	-2.0	1.0	-3.0
COP(=O)(CC(=O)O)c1ccccc1 (centres undefined)	95.0*	36.0	26.0	-3.0	51.0*

Assay outcomes: PubChem, NMMLSC
